Test results reported in PubChem BioAssay (NCI).
About 83,000 compounds went through this panel and 20% of them were active in at least one assay; those are over-represented in the sample as a whole.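 The endpoint reported here, percent growth, reads 100 for growth as untreated, 0 for no net growth and -100 for all cells dead.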 Values without a mark were called inactive. Calls of active or inactive are those of the source. Rule for the calls: active = growth percent below 10; inactive = the rest.

Assays:
Test in all cases: NCI-60 one-dose screen, 48 h (100 = growth as untreated, 0 = no growth, -100 = all killed)
Settings in all cases: 10 µM unless noted
NCI-H23 lung = test system: NCI-H23 lung
NCI-H226 lung = test system: NCI-H226 lung
NCI-H322M lung = test system: NCI-H322M lung
HOP-62 NSCLC = test system: HOP-62 NSCLC
NCI-H460 lung = test system: NCI-H460 lung
HOP-92 NSCLC = test system: HOP-92 NSCLC
NCI-H522 lung = test system: NCI-H522 lung
A549/ATCC NSCLC = test system: A549/ATCC NSCLC
786-0 renal = test system: 786-0 renal
COLO 205 colon = test system: COLO 205 colon

SMILES | growth (NCI-H23 lung) | growth (NCI-H226 lung) | growth (NCI-H322M lung) | growth (HOP-62 NSCLC) | growth (NCI-H460 lung) | growth (HOP-92 NSCLC) | growth (NCI-H522 lung) | growth (A549/ATCC NSCLC) | growth (786-0 renal) | growth (COLO 205 colon)
CCCCCCCCCCCCCCCCCC1OC[C@H](COC(=O)O[C@@H](C(=O)O[C@H]2C[C@@]3(O)[C@@H](OC(=O)c4ccccc4)[C@@H]4[C@]5(OC(C)=O)CO[C@@H]5C[C@H](O)[C@@]4(C)C(=O)[C@H](OC(C)=O)C(=C2C)C3(C)C)[C@@H](NC(=O)c2ccccc2)c2ccccc2)O1 (stereo not given in full) | 42.7% | 94.3% | 47.4% | 66.3% | 20.9% | 75% | 60.2% | 43.9% | 91.2% | –
C[C@@]1(CCCCCCCCCc2ccc(O)cc2)C[C@]2(C)OC(=O)C[C@@H]2OO1 | 99.4% | 102% | 105% | 104% | 108% | 82.7% | 90% | 99.4% | 80.2% | –
CCN(CCO)C(Cc1ccccc1)c1ccccc1 (stereo not given) | 93.1% | 101% | 106% | 96.5% | 104% | 100% | 87.9% | 103% | 105% | –
C[C@]12C[C@@H](CO)[C@H](O)C[C@@H]1CC[C@@H]1[C@@H]2CC[C@]2(C)[C@@H](O)CC[C@@H]12 | 102% | 102% | 91.1% | 107% | 106% | 87.3% | 77.7% | 99.7% | 102% | –
O=C(O)C1C(C(=O)O)C2(Cl)C(Cl)=C(Cl)C1(Cl)C2(Cl)Cl.[Hg] (stereo not given) | 90.7% | 106% | 107% | 103% | 98.8% | 127% | -50.2% (active) | 85% | 88% | –
COc1cc2c(cc1OCCCCn1c(-c3cccs3)nc3ccccc31)N=C[C@@H]1CCCN1C2=O | -37.9% (active) | -34.7% (active) | -30.5% (active) | 17.7% | -4.31% (active) | -64.6% (active) | -27.4% (active) | -7.19% (active) | 1.78% (active) | –
CN1CC(CNC(=O)OCc2ccccc2)CC2c3cccc4c3c(cn4C)CC21 (stereo not given) | 71.6% | 78% | 82.9% | 35.2% | 40.4% | 29.5% | 60.5% | 45.5% | 42.8% | –
O=C(Nc1ccc(Cl)cc1)Nc1nccs1 | 50.5% | 69.9% | 40.6% | 31.7% | 21% | 38.6% | -32.3% (active) | 38.6% | 56.8% | –
COC(=O)[C@H](Cc1c[nH]c2ccccc12)NC(=O)[C@@H](OC)[C@@H]1Cc2cc3cc(OC4CC(OC5CC(O)C(O)C(C)O5)C(O)C(C)O4)c(C)c(O)c3c(O)c2C(=O)[C@H]1OC1CC(OC2CC(OC3CC(C)(O)C(O)C(C)O3)C(O)C(C)O2)C(O)C(C)O1 (stereo not given in full) | -20.3% (active) | -38.6% (active) | 6.45% (active) | 9.74% (active) | 6.58% (active) | -13.9% (active) | -28.2% (active) | 12.7% | 1.54% (active) | -39.5% (active)
O=C(CC1(O)C(=O)Nc2ccc(Br)cc21)c1ccc(C(=O)NCC2CCC3(CC2)OOC2(CCCCC2)OO3)cc1 (stereo not given) | 53.7% | 61.3% | 80.1% | 31% | 36.4% | -46.3% (active) | 6.67% (active) | 36.7% | -7.61% (active) | –
O[C@H](CN1CC1)[C@@H](O)CN1CC1 | 65.8% | 79.7% | 103% | 61.8% | 15.5% | 87% | 93.9% | 66.3% | 43.2% | –
CCCOC(=O)N[C@H]1CCc2c(Br)c(OC)c(OC)c(OC)c2-c2ccc(SC)c(=O)cc21 | 26.9% | 15.4% | 34.6% | 41.1% | -18.1% (active) | -3.98% (active) | 8.5% (active) | 18.2% | 1.42% (active) | –
CC[C@H](C)[C@H](NC(=O)[C@H]1CCCCN1C)C(=O)N(C)[C@H](C[C@@H](OC(C)=O)c1nc(C(=O)N[C@@H](Cc2ccccc2)C[C@H](C)C(=O)OC)cs1)C(C)C | 11.8% | 12.6% | 49.3% | 20.6% | 14.6% | -0.123% (active) | -19.8% (active) | 8.91% (active) | 11.8% | –
CNC(=O)Oc1ccc(C(C)(C)C)cc1OC(=O)NC | 100% | 93.6% | 112% | 88.7% | 102% | 95.2% | 84.8% | 90.5% | 89.4% | –
CC(CC1CCCCC1)NCc1ccccc1 (stereo not given) | 85.7% | 101% | 95% | 102% | 105% | 80.1% | 94.6% | 98.2% | 99.9% | –
OCc1ccc2c(c1)OCO2 | 95.8% | 94.6% | 104% | 93.5% | 103% | 97.3% | 90.8% | 92.5% | 104% | –
COC(=O)C1CCC(NC(=O)c2csc([C@@H](C[C@H](C(C)C)N(C)C(=O)[C@@H](NC(=O)[C@H]3CCCCN3C)C(C)C)OC(C)=O)n2)CC1 (stereo not given in full) | 32% | 17% | 47.8% | 7.46% (active) | 6.14% (active) | 32.2% | -25% (active) | 15.9% | 13% | –
CCOC(=O)[C@@H](C)C[C@H](Cc1ccccc1)NC(=O)c1csc([C@@H](C[C@H](C(C)C)N(C)C(=O)[C@@H](NC(=O)[C@H]2C[C@H](O)CCN2C)C(C)C)OC(C)=O)n1 | 30.7% | -29.5% (active) | 43.3% | 10.7% | 5.02% (active) | 26.3% | -39% (active) | 13.5% | 11.2% | –
c1ccc(Nc2nc(-c3ccccc3)c[se]2)cc1 | 87.2% | 81.4% | 69.8% | 69.8% | 100% | 59.8% | 68.6% | 87.5% | 93% | –
Fc1ccc(C2=CCNCC2)cc1 | 50.2% | 86.6% | 111% | 112% | 99.5% | 119% | 63.1% | 113% | 78.8% | –
CC[C@H](C)[C@H](NC(=O)C12C3C4C1C1C2C3C41NC(C)=O)C(=O)N(C)[C@H](C[C@@H](OC(C)=O)c1nc(C(=O)N[C@@H](Cc2ccccc2)C[C@H](C)C(=O)OC)cs1)C(C)C (stereo not given in full) | 25.1% | 31.7% | 51.5% | 22.4% | 3.63% (active) | 30.2% | 6.65% (active) | 27.7% | 12% | –
COc1ccc(S(=O)(=O)Nc2c(/C=C\c3cc(OC)c(OC)c(OC)c3)ccc(OC)c2O)cc1OC | 33.2% | 29% | 44.3% | 71.5% | 5.24% (active) | 30.5% | -9.02% (active) | 20.9% | 14% | –
COC1OC(CO)C(O)C(O)[CH]1[Hg][O]C(C)=O (stereo not given) | 94.2% | 100% | 91.7% | 102% | 94.9% | 123% | -42.7% (active) | 94.9% | 106% | –
Clc1ccc(COC(Cn2ccnc2)c2ccc(Cl)cc2Cl)cc1 (stereo not given) | 54.2% | 70.2% | 84.9% | 75.1% | 33.2% | 26% | 36.4% | 51.7% | 68.5% | –
COC(=O)CCC1=C(C)c2cc3[n-]c(cc4nc(cc5[n-]c(cc1n2)c(CCC(=O)OC)c5C)C=C4C)cc3C.[Cd+2] | 19.1% | 19.8% | 95.5% | 65.7% | -27.3% (active) | 3.42% (active) | -70.1% (active) | 56.1% | 75.2% | –
O=C(CN1CCN(C(=O)c2ccco2)CC1)Nc1ccc(Cl)cc1C(=O)c1ccccc1Cl | 85.3% | 95.1% | 98.2% | 105% | 104% | 73.9% | 67.7% | 77.2% | 95.8% | 95.9%
Cn1cc(-c2csc(-c3cn(CCN4CCOCC4)c4ccc(F)cc34)n2)c2cccnc21 | 22.5% | 16.6% | 73.3% | 8.52% (active) | 44.6% | 27.2% | -0.645% (active) | 22.5% | 56.3% | –
